From the supplement of paper PMC10849652
About 7,900 targets were measured; listed, in parts, are those with a hit and a random draw of the rest. About 0.6% of all pairs of compound and target were hits.

Legend:
Experiment in all cases: log2 fold change, soluble protein after heating vs DMSO (PISA); higher = thermal stabilisation; K562 cells, 10 uM, 30 min; active = over 0.2 and 3.5 SD of the protein, either way, in both replicates (recomputed)
[1] = compound: CN1CCN(CCOc2cc(OC3CCOCC3)c3c(Nc4c(Cl)ccc5c4OCO5)ncnc3c2)CC1 [saracatinib]
In short: (§1)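 K562 cells (2×10^6 cells/mL) were treated with 10 μM compound for 30 min, and aliquots were heated for 3 min over 48°C-58°C. Pooled aliquots were extracted in PBS with 0.5% NP-40 at 4°C, and the supernatant after 21,000xg for 90 min was measured by TMTpro 16plex LC-MS/MS with channel sums equalised. Reported thermal stability, relative to control samples and from duplicates, is a log2 fold change.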

[2] = compound: CN1CCN(c2nc(C3=C(c4c[nH]c5ccccc45)C(=O)NC3=O)c3ccccc3n2)CC1 [sotrastaurin]
In short: as §1

[3] = compound: CN1CC[C@H](c2c(O)cc(O)c3c(=O)cc(-c4ccccc4Cl)oc23)[C@H](O)C1 [alvocidib]
In short: as §1

[4] = compound: CN1CCc2c(c3ccccc3n2Cc2ccc(C(=O)NO)cc2)C1 [Tubastatin A]
In short: as §1

[5] = compound: CNC(=O)C1=CC=CC=C1NC2=NC(=NC=C2Cl)NC3=C(C=C(C=C3)N4CCOCC4)OC
In short: as §1

[6] = compound: CNCc1ccc(-c2[nH]c3cc(F)cc4c3c2CCNC4=O)cc1 [rucaparib]
In short: as §1

[7] = compound: CNc1nc(-c2ccc3c(N)n[nH]c3c2)cc(N2C[C@@H](C(=O)NC3CCCCC3)CC[C@H]2C)n1
In short: as §1

[8] = compound: COC(=O)N[C@@H](C)CNc1nccc(-c2cn(C(C)C)nc2-c2cc(Cl)cc(NS(C)(=O)=O)c2F)n1 [encorafenib]
In short: as §1

[9] = compound: CON(C)C(=O)N1N=C(c2cc(F)ccc2F)S[C@@]1(CCCN)c1ccccc1 [filanesib]
In short: as §1

[10] = compound: CO[C@H]1C[C@@H]2CC[C@@H](C)[C@@](O)(O2)C(=O)C(=O)N2CCCC[C@H]2C(=O)O[C@H]([C@H](C)C[C@@H]2CC[C@H](n3cnnn3)[C@H](OC)C2)CC(=O)[C@H](C)/C=C(\C)[C@@H](O)[C@@H](OC)C(=O)[C@H](C)C[C@H](C)/C=C/C=C/C=C/1C [zotarolimus]
In short: as §1

[11] = compound: COc1cc(C(=O)O)ccc1NC(=O)[C@@H]1N[C@@H](CC(C)(C)C)[C@](C#N)(c2ccc(Cl)cc2F)[C@H]1c1cccc(Cl)c1F [idasanutlin]
In short: as §1

[12] = compound: CS(=O)(=O)N1CCN(Cc2cc3nc(-c4cccc5[nH]ncc45)nc(N4CCOCC4)c3s2)CC1 [pictilisib]
In short: as §1

[13] = compound: CNC(=O)c1ccc(Nc2ncc(C(F)(F)F)c(NCc3nccnc3N(C)S(C)(=O)=O)n2)cc1 [defactinib]
In short: as §1

[14] = compound: COC(=O)[C@H](CCSC)NC(=O)C1=C(C=C(C=C1)NC[C@H](CS)N)C2=CC=CC=C2
In short: as §1

[15] = compound: COc1cc(Nc2ncc3c(n2)-c2ccc(Cl)cc2C(c2c(F)cccc2OC)=NC3)ccc1C(=O)O [alisertib]
In short: as §1

[16] = compound: COc1cc2nc(-c3cc(F)ccc3O)nc(N[C@@H]3CNC[C@H]3C(C)(C)O)c2cc1OC
In short: as §1

[17] = compound: COc1cc2ncnc(Nc3ccc(F)c(Cl)c3)c2cc1OCCCN1CCOCC1 [gefitinib]
In short: as §1

[18] = compound: COc1cccc2cc(-c3nc([C@H]4CC[C@H](C(=O)O)CC4)n4ncnc(N)c34)[nH]c12
In short: as §1

[19] = compound: CS(=O)(=O)CCNCc1ccc(-c2ccc3ncnc(Nc4ccc(OCc5cccc(F)c5)c(Cl)c4)c3c2)o1 [lapatinib]
In short: as §1

[20] = compound: COC1=CC=C(C=C1)CN2C=CC3=C2C=C(C=C3)C(=O)NO
In short: as §1

Measured: log2 fold change

MFSD12 isoform 3 (UniProt Q6NUT3)
Sequence of UniProt Q6NUT3 (Q6NUT3 whole entry, looked up): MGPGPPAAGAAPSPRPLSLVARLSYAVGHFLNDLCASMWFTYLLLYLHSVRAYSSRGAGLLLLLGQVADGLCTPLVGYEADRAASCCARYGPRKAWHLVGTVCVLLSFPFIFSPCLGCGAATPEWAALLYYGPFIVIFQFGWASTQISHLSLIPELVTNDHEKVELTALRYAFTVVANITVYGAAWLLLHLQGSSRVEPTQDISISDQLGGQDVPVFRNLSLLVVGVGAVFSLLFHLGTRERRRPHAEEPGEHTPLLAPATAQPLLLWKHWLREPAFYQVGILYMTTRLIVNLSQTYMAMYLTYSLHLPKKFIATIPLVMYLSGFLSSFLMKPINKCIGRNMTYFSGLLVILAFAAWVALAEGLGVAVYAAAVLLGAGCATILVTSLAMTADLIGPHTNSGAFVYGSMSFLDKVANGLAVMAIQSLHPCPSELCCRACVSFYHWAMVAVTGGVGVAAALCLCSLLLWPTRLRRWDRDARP
inactive: [1] -0.154 | [2] -0.172 | [3] -0.04 | [4] 0.031 | [5] 0.042 | [6] -0.14 | [7] -0.144 | [8] 0.196 | [9] -0.197 | [10] 0.024 | [11] -0.097 | [12] 0.069

KLHL18 (UniProt O94889)
Sequence of UniProt O94889 (O94889 whole entry, looked up): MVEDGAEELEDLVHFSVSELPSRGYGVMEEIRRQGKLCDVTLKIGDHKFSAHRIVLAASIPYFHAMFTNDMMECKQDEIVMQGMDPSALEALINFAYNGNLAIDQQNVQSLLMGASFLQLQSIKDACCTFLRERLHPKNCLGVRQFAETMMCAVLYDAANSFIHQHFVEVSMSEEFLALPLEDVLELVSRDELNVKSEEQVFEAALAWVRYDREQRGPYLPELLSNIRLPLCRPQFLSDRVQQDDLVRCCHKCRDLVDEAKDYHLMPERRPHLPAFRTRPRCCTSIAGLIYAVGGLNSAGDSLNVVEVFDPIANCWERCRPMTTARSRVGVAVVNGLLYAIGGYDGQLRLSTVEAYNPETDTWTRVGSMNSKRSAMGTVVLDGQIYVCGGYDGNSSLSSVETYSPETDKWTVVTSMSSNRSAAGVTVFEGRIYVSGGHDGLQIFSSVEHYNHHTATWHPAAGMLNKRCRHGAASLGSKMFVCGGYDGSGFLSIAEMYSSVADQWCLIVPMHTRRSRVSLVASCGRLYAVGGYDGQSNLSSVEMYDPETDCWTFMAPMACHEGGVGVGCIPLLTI
inactive: [1] -0.033 | [2] -0.042 | [3] -0.084 | [4] 0.144 | [5] -0.077 | [13] -0.04 | [6] -0.042 | [7] 0.007 | [8] 0.019 | [14] -0.05 | [9] 0 | [10] 0.022 | [11] -0.048 | [15] -0.068 | [16] -0.048 | [17] 0.057 | [18] 0.038 | [19] 0.071 | [12] 0.09

LUM (UniProt P51884)
Sequence of UniProt P51884 (P51884 whole entry, looked up): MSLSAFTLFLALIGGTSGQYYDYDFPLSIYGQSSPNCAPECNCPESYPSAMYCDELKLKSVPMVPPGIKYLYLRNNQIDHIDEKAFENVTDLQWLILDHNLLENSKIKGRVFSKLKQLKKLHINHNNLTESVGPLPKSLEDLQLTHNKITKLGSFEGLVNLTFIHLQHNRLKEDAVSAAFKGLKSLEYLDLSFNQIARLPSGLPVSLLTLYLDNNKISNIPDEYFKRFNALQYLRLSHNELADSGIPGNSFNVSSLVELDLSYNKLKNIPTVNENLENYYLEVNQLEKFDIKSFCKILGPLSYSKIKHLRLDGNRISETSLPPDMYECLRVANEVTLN
inactive: [1] 0.081 | [2] 0.29 | [3] 0.047 | [4] -0.145 | [5] 0.085 | [13] -0.071 | [6] -0.167 | [7] 0.014 | [8] -0.011 | [14] 0.283 | [20] -0.151 | [9] 0.169 | [10] 0 | [11] -0.023 | [16] -0.216 | [17] 0.087 | [19] 0.067

LRBA, A0A494BZW2
inactive: [1] -0.005 | [2] 0.065 | [3] 0.015 | [4] -0.42 | [5] -0.368 | [6] -0.055 | [7] -0.008 | [8] 0.041 | [20] 0.006 | [9] -0.136 | [10] -0.127 | [11] -0.207 | [15] 0.001 | [16] 0.453 | [17] -0.026 | [18] 0.046 | [19] -0.097 | [12] 0.095

MED7 (UniProt O43513)
Sequence of UniProt O43513 (O43513 whole entry, looked up): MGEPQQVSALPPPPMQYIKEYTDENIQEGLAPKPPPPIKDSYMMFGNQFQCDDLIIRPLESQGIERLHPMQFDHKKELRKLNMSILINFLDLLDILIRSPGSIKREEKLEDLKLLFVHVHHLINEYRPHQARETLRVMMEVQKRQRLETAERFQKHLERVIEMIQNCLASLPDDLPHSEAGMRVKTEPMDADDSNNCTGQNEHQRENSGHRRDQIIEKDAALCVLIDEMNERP
inactive: [1] -0.026 | [2] 0.151 | [3] -0.072 | [4] -0.145 | [5] -0.056 | [13] -0.015 | [7] -0.006 | [14] 0.012 | [20] -0.021 | [9] -0.01 | [10] 0.07 | [11] -0.159 | [16] -0.049 | [17] -0.022 | [19] -0.116

KXD1 (UniProt Q9BQD3)
Sequence of UniProt Q9BQD3 (Q9BQD3 whole entry, looked up): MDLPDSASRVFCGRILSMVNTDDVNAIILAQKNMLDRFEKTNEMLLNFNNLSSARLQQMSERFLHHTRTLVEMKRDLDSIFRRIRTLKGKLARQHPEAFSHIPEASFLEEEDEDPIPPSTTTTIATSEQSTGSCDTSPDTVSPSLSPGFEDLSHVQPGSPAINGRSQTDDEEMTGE
active: [18] 0.342
inactive: [1] -0.097 | [3] -0.105 | [4] -0.01 | [5] 0.008 | [13] -0.03 | [6] -0.051 | [7] -0.07 | [8] 0.018 | [14] 0.017 | [10] 0.073 | [11] -0.021 | [15] -0.019 | [16] 0.042 | [19] -0.054 | [12] 0.063

LENG8 (UniProt Q96PV6)
Sequence of UniProt Q96PV6 (Q96PV6 whole entry, looked up): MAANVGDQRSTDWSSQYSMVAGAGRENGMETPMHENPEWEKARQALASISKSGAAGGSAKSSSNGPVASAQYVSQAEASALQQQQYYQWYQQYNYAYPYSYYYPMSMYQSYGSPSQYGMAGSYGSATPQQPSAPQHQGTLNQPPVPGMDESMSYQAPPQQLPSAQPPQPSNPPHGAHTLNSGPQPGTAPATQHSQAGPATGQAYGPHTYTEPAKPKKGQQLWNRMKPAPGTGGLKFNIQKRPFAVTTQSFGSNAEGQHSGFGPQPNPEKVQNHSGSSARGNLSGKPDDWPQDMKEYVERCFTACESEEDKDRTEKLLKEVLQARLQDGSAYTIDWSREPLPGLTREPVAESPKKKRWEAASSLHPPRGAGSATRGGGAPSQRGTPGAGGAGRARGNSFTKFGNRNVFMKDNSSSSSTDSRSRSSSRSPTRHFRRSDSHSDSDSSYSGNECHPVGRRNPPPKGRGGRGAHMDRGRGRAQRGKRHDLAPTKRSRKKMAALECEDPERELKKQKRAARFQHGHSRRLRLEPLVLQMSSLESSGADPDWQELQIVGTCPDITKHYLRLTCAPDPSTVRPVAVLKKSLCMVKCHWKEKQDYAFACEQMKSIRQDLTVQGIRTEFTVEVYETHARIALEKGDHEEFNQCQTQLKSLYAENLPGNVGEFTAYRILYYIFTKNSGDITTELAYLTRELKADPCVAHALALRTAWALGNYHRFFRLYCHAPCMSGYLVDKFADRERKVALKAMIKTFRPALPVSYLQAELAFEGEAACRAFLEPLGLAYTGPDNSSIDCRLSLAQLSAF
inactive: [1] -0.112 | [2] -0.043 | [3] -0.074 | [4] -0.021 | [5] -0.125 | [13] -0.316 | [6] 0.044 | [7] 0.133 | [8] 0.129 | [14] -0.133 | [20] 0.205 | [9] 0 | [10] -0.061 | [11] -0.151 | [15] -0.149 | [17] -0.056 | [18] -0.016 | [12] -0.002

LMBRD1 (UniProt Q9NUN5)
Sequence of UniProt Q9NUN5 (Q9NUN5 whole entry, looked up): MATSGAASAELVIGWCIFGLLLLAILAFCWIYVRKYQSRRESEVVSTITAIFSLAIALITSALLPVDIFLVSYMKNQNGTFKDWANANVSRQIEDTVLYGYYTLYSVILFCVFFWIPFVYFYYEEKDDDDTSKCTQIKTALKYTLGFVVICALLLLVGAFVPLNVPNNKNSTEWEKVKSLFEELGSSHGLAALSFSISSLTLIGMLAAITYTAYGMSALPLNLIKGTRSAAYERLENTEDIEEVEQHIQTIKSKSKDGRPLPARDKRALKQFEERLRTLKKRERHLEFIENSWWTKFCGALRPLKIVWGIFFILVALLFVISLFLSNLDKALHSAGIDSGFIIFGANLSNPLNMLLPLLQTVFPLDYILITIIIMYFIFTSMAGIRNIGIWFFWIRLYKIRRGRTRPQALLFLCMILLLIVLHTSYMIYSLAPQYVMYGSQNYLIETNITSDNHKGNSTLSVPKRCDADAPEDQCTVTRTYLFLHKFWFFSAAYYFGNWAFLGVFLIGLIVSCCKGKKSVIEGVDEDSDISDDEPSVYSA
active: [9] -0.39
inactive: [1] 0.154 | [2] 0.023 | [3] 0.042 | [4] 0.098 | [5] 0.052 | [13] 0.047 | [6] -0.023 | [7] -0.173 | [8] 0.053 | [14] -0.057 | [10] 0.049 | [11] 0.102 | [15] -0.022 | [16] -0.062 | [17] 0 | [18] 0.059 | [19] -0.026 | [12] -0.03

LEPROT (UniProt O15243)
Sequence of UniProt O15243 (O15243 whole entry, looked up): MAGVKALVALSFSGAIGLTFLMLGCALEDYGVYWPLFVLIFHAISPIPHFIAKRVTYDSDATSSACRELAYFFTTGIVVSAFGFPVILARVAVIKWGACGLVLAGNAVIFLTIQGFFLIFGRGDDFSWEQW
inactive: [1] -0.261 | [3] 0.071 | [4] -0.133 | [5] 0.087 | [6] 0.028 | [7] -0.25 | [8] -0.077 | [10] -0.056 | [11] 0.31 | [15] -0.027 | [18] 0.041 | [12] -0.212

MAGED1 isoform 2 (UniProt Q9Y5V3)
Sequence of UniProt Q9Y5V3 (Q9Y5V3 whole entry, looked up): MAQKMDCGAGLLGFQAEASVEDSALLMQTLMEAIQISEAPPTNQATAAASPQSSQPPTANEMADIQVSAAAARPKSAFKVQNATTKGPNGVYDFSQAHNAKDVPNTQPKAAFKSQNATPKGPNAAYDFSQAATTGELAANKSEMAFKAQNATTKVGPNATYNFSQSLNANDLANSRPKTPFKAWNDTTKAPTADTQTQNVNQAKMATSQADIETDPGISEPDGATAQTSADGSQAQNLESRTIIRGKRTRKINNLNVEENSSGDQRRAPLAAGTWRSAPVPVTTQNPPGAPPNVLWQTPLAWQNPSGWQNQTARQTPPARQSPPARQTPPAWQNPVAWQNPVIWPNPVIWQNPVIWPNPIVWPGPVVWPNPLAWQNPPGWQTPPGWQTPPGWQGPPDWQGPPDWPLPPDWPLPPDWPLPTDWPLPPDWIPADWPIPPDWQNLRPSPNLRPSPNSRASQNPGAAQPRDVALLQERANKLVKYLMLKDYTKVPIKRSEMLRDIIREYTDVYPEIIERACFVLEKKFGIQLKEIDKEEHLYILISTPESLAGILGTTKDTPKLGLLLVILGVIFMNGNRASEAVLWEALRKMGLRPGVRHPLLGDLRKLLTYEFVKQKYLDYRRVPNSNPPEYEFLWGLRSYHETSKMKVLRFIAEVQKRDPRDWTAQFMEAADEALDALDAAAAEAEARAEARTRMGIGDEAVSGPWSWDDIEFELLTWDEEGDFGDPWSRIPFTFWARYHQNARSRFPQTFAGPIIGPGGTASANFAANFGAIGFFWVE
inactive: [1] -0.073 | [2] -0.196 | [3] 0.002 | [5] 0.015 | [13] 0.036 | [7] 0.117 | [14] 0.197 | [9] 0.264 | [10] 0.001 | [11] 0.054 | [16] -0.058 | [17] 0.228 | [19] 0.034
